The source of these data is the supplement of paper PMC10681739.

The target of this experiment is T1, ETS1 (UniProt P14921).
T1 sequence: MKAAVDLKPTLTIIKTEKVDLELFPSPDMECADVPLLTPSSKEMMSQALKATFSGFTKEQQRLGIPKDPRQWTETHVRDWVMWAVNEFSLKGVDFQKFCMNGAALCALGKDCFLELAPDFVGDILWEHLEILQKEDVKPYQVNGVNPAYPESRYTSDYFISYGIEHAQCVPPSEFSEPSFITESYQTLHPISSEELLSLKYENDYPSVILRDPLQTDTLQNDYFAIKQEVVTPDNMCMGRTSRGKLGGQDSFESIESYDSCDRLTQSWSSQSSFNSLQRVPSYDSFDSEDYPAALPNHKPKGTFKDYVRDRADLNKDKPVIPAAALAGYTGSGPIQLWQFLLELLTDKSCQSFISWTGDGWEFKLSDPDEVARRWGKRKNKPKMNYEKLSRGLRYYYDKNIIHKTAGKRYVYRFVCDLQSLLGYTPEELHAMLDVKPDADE
Kind of experiment: ETS1 binding intensity (PBM fluorescence) in presence of RUNX1, normalised to ETS1-only experiment (arbitrary fluorescence units); higher = stronger binding. The conditions noted are these: ETS1 concentration 1 nM; RUNX1 concentration 25 nM.
Consider TTTGTAAGAGGAGGAAGTGGTTTGTAAGAGGAGAAA, for which the ETS1 binding intensity was 3260. On to GAGGACGCGGAAGTCCTTCTTGCGGGGCGGAGCTAG, for which the ETS1 binding intensity was 840. GCCCAATTCCCGAATCCGGTCTGCGGCGCGCTCGGG: the ETS1 binding intensity came out at 507. Next, CTCCCACATCCGAAGCGGCGCAACCCACAACAGCCT: 344. Next, CCATTTCCGCGCACGTCTGCAGATGCGGTAGTCGAT: 463. For the sequence GAGATACACAGCGACATCCGCCCGCAAGAGCATGGT, the ETS1 binding intensity came out at 1090.

As to TTCAATCACAGGAAACAGACGTCACCCACAGACCTA, the ETS1 binding intensity is 2200.

Turning to AACTAAGTGCAGGGGAAGTTGTGGTTATTTTTTACC, the ETS1 binding intensity was 3360. Next, AGGTTCCGGCGAAAGTGACCGAAAGTAACCGCCGGG: 518. Next, GGTTTCGCTTCCGGGTTAGGCGGCCGCAGAAGCGTA: 1340. Next, GCCGGGCACCCCGGAAGACCGCTGGGAACCGGCTTT: 1070; TGCGCCGCGGAACCCGGAAGTGGTCACGGAGCTCGG: 23400; TCCAAGGCGGAAAAAACCCGCCCTAAACCGCACCCC: 1040.

Regarding GGGCGGGTCAGCGGAAGTGAGGGCGGTTGAGGCTGG, the ETS1 binding intensity is 4550. As for AGTGGCTACCACTTCCTTCTCTTACCACAGTTCCTT, the figure is 607; as for AAAGCAAACAGGAAGTGCTGTGGTAACAAGGCCCCA, 14500; as for GTGGGGCGGGCTTCCGGCGCTCCCACCGCGAGCCGA, 1050. As for TGCATGTGCAGCAGAGGAAACCACAAGTTATTCCCT, the figure is 1560; as for AACTTCCGAGGGAACTAACTGGTTTTAACCACATTG, 923; as for TTATTTCCGGTGTTGATCTTTTTAGTGGTACCAGGC, 3640.

Turning to TTTACTGAGAGGAAGTGGTTCTTGTGGGTGAAGGTC, the ETS1 binding intensity is 6070.

With CCTCCCTGAGGGGGAAGTGGTTTTTGAGTCTGAGTC, the ETS1 binding intensity turned out to be 1190. Next, CAGGCAGGATGTTGACTCAGCTGCCAAGTGGTTTTG: 1760; GAGAACTTCCGGTGCGCTCCCCGGGACTGCGGTCCC: 4920. Next, ATGGGTACAGGATTTCCTTTTGTGGTGATGAAAATG: 1030. CGCCCACCACTTCCTGCTGGCGGTCGGCAAGCGTTG: the ETS1 binding intensity was determined as 2240. Regarding GAGCGCAGGACGGAAGCTCGGTGCGGGTGCGGCCTC, the ETS1 binding intensity turned out to be 938.

Take CAGACCAGCCCAGGAAACAAGGAACCACAAAGCCAC: the ETS1 binding intensity turned out to be 2260. Next, GGTCAGGTGGGCGTTTCCTGTGGGCGTCTCCAACTC: 1230; CTCCGGCGGAAGTTGTCTCTTCGCCGCCGCCGCAGC: 5200. As for CCAACGAGCACTTCCGCTTCCCGCAGCTCCAGCGGC, the figure is 4270; as for TCCTGTAGTTTCCGGCTGAAGTGGTAAGGTTTTTGA, 852. As for ATGCTAGAAAGCAGGAAGCCACAGACACGCCCCAAC, the figure is 1120; as for ACGTGATGGCAGTCTTCCTGCCCACAAGTTCTGGTC, 486. As to CTCCACCGGATGCAGCAATGAAGGCCGCAGGAATGG, the ETS1 binding intensity was found to be 3990. As for TGTCATCCCGGAAACTGATAACAAGACCGCGAGTCA, the figure is 2530.

CCTCGCCCCCTTCCGCACCCACCCCACCGCGCTCCG: the ETS1 binding intensity amounted to 786. As for CTTTGCTGCAGGATGTTCTAACCACAAGCCCAGGAG, the figure is 6670; as for GCACAGGCCGGAAGGAAAAGGGTTGTGGGGCTCATT, 1180; as for GACACGTCTTTGGAAGGATGTGGTTGCCGTGGGTTT, 5580.
